# Assay results: PubChem BioAssay (Tox21)
# Values joined by “and” are separate entries in the source; they are usually repeats but may differ in a detail not shown here. Identical values can stand only once. Inconclusive results are not listed. A call without a number means that no potency is given here. Active and inactive are the calls of the source. The call rests on the fitted dose curve; in most records, active means well fitted cell-killing curve with a large enough effect in the repeat runs; inconclusive means weak or mixed curves, or effect the other way; inactive means flat fitted curve, though single readings scatter.
# Experiment: Nuclear factor erythroid 2-related factor 2/antioxidant responsive element (Nrf2/ARE) small molecule agonists: qHTS cell viability counter screen in human keratinocytes (AID 1919968); further: nearly all actives have a fitted effect of over 55% in size
# Conditions: KeratinoSens HaCaT ARE cells viability, CellTiter-Fluor, 24 h; series mostly up to 92.4 µM
# Description: U.S. Tox21 Program National Center for Advancing Translational Sciences [NCATS] Division of Preclinical Innovation [DPI] U.S. Environmental Protection Agency [EPA] National Institutes of Environmental Health Sciences [NIEHS] National Toxicology Program [NTP] U.S. Food and Drug Administration [FDA] Tox21 Assay Overview: Oxidative stress has been implicated in the pathogenesis of a variety of diseases ranging from cancer to neurodegeneration. The antioxidant response element (ARE) signaling pathway plays an important role in the amelioration of oxidative stress. The KeratinoSens (Givaudan, Switzerland) is an in vitro test method which quantifies luciferase induction as a measure of activation of Keap1-Nrf2-antioxidationt/electrophile response element (ARE) dependant pathway in HaCaT human keratinocytes stably transfected with a selectable plasmid. The KeratinoSens assay is a cell-based assay with a reporter cell line to detect potential skin sensitizers by their ability to induce the Nrf2/ARE-response. The activation of the report gene under culture conditions can be detected by ONE-Glo Luciferase Assay System (Promega, Madison, WI). This cell line has been used to screen the Tox21 10K compound library to identify agonists that induce oxidative stress. The cytotoxicity of the Tox21 compound library against the KS-ARE cell line was tested in parallel by measuring the cell viability using CellTiter- Fluor assay system (Promega, Madison, WI) in the same wells.
# Tox21 Assay Protocol Summary: HaCaT derived cell line KeratinoSens were dispensed at 1,500 cells/5uL/well in 1536-well white wall/solid bottom plates using a Multidrop Combi (ThermoFisher Scientific, Waltham, MA) dispenser. After the assay plates were incubated at 37 C/5% CO2 for 5 h, 23 nL of compounds dissolved in DMSO, positive controls or DMSO only was transferred to the assay plate by a pintool workstation (Kalypsys, San Diego, CA). The plates were incubated at 37 C/5% CO2 for 23 h, followed by addition of 1uL/well of CellTiter-Fluor reagent into the assay plates using a Flying Reagent Dispenser (Aurora Discovery, San Diego, CA) for cell viability readout that measures cytotoxicity. After 1 h incubation at 37 C/5% CO2 the fluorescence intensity was measured using a ViewLux (PerkinElmer, Shelton, CT) plate reader.
# Potency means the concentration at half of the fitted maximal effect.
row,Structure (SMILES),Potency
1,CC(C)[N+](C)(CCOC(=O)C1c2ccccc2Oc2ccccc21)C(C)C,inactive
2,CCCCCCCC/C=C\CCCCCCCC(=O)O,inactive
3,CC(C)(Oc1ccc(C2CC2(Cl)Cl)cc1)C(=O)O (stereo not given),inactive
4,Cc1ncc(CO)c(CO)c1O,inactive
5,c1ccc2scnc2c1,inactive
6,C=C(C)OC(C)=O,inactive
7,CCCCCCCC(=O)OCC(O)CO (stereo not given),inactive
8,O=C(O)c1ccc2c(c1)C(=O)OC2=O,inactive
9,C=CN1CCCC1=O,inactive
10,Cc1c(OCC(F)(F)F)ccnc1CS(=O)c1nc2ccccc2[nH]1 (stereo not given),inactive
11,Cc1cccc(C(=O)O)c1,inactive
12,Nc1cccc(C(F)(F)F)c1,inactive
13,CCCCC(CC)COC(=O)/C=C\C(=O)OCC(CC)CCCC (stereo not given),inactive
14,Fc1ccc(Br)cc1,inactive
15,CCCCCCCCCCCCCCCCCC(=O)OCC(O)CO (stereo not given),inactive
16,CN(C)CCOC(C)(c1ccccc1)c1ccccn1 (stereo not given),inactive
17,C1CNCCN1,inactive
18,CN(C)CCC(c1ccccc1)c1ccccn1 (stereo not given),inactive
19,CCOC(=O)C(C#N)=C(c1ccccc1)c1ccccc1,inactive
20,Brc1nc2ccccc2s1,inactive

row,Structure (SMILES),Potency
1,CC(=O)CC(c1ccccc1)c1c(O)c2ccccc2oc1=O (stereo not given),inactive
2,CC1CCC2CC1C2(C)C (stereo not given),inactive
3,CCCCCCCCCCCO,inactive
4,CCCCN(CCCC)CCCC,inactive
5,CCCCC1C(=O)N(c2ccccc2)N(c2ccccc2)C1=O,inactive
6,C/C=C(C)/C=C/C=C(C)C,inactive
7,CC(C)=CCO,inactive
8,O=C(O)c1cccnc1,inactive
9,C=CC(=O)OCCOCCOCCOCCOC(=O)C=C,61.4 µM (active) and 48.1 µM (active)
10,CC(=O)O[C@]1(C(C)=O)CC[C@H]2[C@@H]3C=C(Cl)C4=CC(=O)[C@@H]5C[C@@H]5[C@]4(C)[C@H]3CC[C@@]21C,inactive
11,O=c1c(-c2ccc(O)cc2)coc2cc(O)cc(O)c12,inactive
12,CCC(=O)OC/C=C/c1ccccc1,inactive
13,CC1=C(/C=C/C(C)=C/C=C/C(C)=C/C(=O)O)C(C)(C)CCC1,inactive
14,COCCOC(=O)c1ccccc1C(=O)OCCOC,inactive
15,C=C(C)C(=O)OCCCCCCCCCCCC,inactive
16,CN(C)c1nc(N(C)C)nc(N(C)C)n1,inactive
17,COCCOCCOCCO,inactive
18,C/C=C/C=C/C(=O)O,inactive
19,CCCCOCCOCCSC#N,inactive
20,OCCCc1ccccc1,inactive
